Compound activity (PubChem BioAssay)
IDH1 R132H inh = qHTS for Inhibitors of mutant isocitrate dehydrogenase 1 (IDH1): qHTS; 390,000 compounds, 0.093% hits; IDH1-R132H enzyme, NADPH consumption, diaphorase/resazurin fluorescence; Potency, µM (doses to about 76.6 µM), without a hit: top-dose activity change, negative = inhibition, most hits filed as inhibitors; Isocitrate dehydrogenase [NADP] cytoplasmic (Homo sapiens), O75874; further: nearly all actives have a fitted effect of over 65% in size
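IDH1-R132H (0.5 ug/mL dispensed) in pH 7.5 Tris buffer was preincubated 30 min with compound, then given a substrate mix of 0.016 mM NADPH and 2 mM alpha-KG for 80 min at room temperature; remaining NADPH was read by diaphorase/resazurin fluorescence.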
TrxR1 inh = qHTS Assay for Inhibitors of Mammalian Selenoprotein Thioredoxin Reductase 1 (TrxR1): qHTS | Thioredoxin reductase 1, cytoplasmic (Rattus norvegicus), O89049 | recombinant rTrxR1, NADPH fluorescence consumption, selenite substrate | Potency, µM (doses to about 114 µM), for inactives: top-dose activity change, negative = inhibition, actives largely listed as inhibitors | 390,000 compounds, 1% hits | AID 588453, 2011; further: nearly all actives have a fitted effect of over 65% in size
Target sequence (O89049 whole entry, looked up): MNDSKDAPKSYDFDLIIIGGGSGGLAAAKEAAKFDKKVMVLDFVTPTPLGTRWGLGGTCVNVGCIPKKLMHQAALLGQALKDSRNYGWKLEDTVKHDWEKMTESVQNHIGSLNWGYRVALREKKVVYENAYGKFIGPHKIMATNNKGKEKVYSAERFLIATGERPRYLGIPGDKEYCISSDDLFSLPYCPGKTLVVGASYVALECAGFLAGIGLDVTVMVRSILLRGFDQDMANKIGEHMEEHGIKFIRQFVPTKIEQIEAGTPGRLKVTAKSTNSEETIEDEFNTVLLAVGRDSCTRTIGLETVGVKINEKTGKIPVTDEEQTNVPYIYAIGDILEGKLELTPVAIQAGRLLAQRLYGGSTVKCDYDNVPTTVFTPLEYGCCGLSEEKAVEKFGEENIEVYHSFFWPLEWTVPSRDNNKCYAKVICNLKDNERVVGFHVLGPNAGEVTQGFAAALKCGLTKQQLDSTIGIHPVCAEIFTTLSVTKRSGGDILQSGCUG
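Rat TrxR1 (90 nM in the dispensed reagent) was pre-reduced with 400 uM NADPH for 5 min at room temperature, then incubated with compound for 15 min. After 400 uM selenite was added, NADPH fluorescence (Ex 340/Em 450 nm) was followed for 8 min.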
PLK1 PBD inh = qHTS for Inhibitors of PLK1-PDB (polo-like kinase 1 - polo-box domain): Primary Screen; Serine/threonine-protein kinase PLK1 (Homo sapiens), P53350; Plk1 PBD binding of FITC phosphopeptide, fluorescence polarization; Potency, µM, for the others: max response, negative = inhibition, hits mostly inhibitors; 360,000 compounds, 2.8% hits; further: series mostly up to about 57 µM; nearly all actives have a fitted effect of over 65% in size
TrxR1 substrate = qHTS Assay for Substrates of Mammalian Selenoprotein Thioredoxin Reductase 1 (TrxR1): qHTS | purified TrxR1 substrate turnover, NADPH consumption readout | 390,000 compounds, 0.01% hits | AID 588456, 2011 | Potency, µM (top dose mostly 114 µM), inactives show at the highest dose activity change, negative = substrate turnover; further: nearly all actives have a fitted effect of over 50% in size
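Rat TrxR1, dispensed at 90 nM, was prereduced with 400 uM NADPH (final) for 5 min at ~22 deg C, then incubated with compound 15 min before 400 uM selenite. A first-read NADPH fluorescence drop versus no-compound background flagged substrates.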
Sfp PPTase inh = qHTS Assay for Inhibitors of Bacillus subtilis Sfp phosphopantetheinyl transferase (PPTase) | 4'-phosphopantetheinyl transferase ffp (Bacillus subtilis), Q9F4F7 | 310,000 compounds, 3.5% hits | Potency, µM, for the others: largest response in the series, negative = inhibition, actives largely listed as inhibitors | AID 1490, 2009 | Biochemical Sfp PPTase activity, qHTS;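 further: the enzyme is Sfp with the accession as filed and its product quenches rhodamine fluorescence; 0% = enzyme reaction without inhibitor and -100% = no enzyme wells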
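Fluorescence-quenching assay: 15 nM Sfp-PPTase preincubated 15 min at room temperature with compound, then 5 uM rhodamine-CoA and 12.5 uM BHQ-2-labelled YbbR peptide added. Fluorescence (ex 525/em 598 nm) read at start and after 30 min; difference gives rate.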
VDR inh = Inhibitors of the vitamin D receptor (VDR): qHTS; AID 504847, 2011; VDR-SRC2-3 peptide fluorescence polarization, 2 h; 400,000 compounds, 0.93% hits; Vitamin D3 receptor (Homo sapiens), P11473; Potency, µM, inactives show max response, negative = inhibition, hits mostly inhibitors
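Reagent solutions, kept cold and dark, are dispensed first; compounds are then pinned in at 23 nl, plates briefly spun, and incubated 2 h at ambient temperature. Inhibition of VDR–SRC2-3 peptide binding is read by fluorescence polarization.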
An asterisk follows results filed as active; ? = inconclusive; . = not tested or not shown; [ ] = dose if it differs, or a comment. Most compounds without a hit are left out; they make up all but 5.2% or so of the library. The call rests on the fitted dose curve; in most records, active means well fitted curve in the direction sought with a large enough effect; inconclusive means small, poorly fitted or top-dose-only effect, or another doubt; inactive means no such curve, though single readings can be large; an effect the other way counts as inactive or inconclusive. Unless noted, on the % scale 0 is the no-effect control and ±100 the full control effect; potency means the concentration at half of the fitted maximal effect.

SMILES	IDH1 R132H inh	TrxR1 inh	PLK1 PBD inh	TrxR1 substrate	Sfp PPTase inh	VDR inh
CCN(CC)c1ccc(NC(=S)NC(=O)c2ccco2)cc1	2.6%	-56.9%	21.2µM*	-4.5%[57.1 µM]	35.5µM*	79.4µM*
O=C(c1ccc(Cl)cc1)c1oc2ccccc2c1CS(=O)c1ccccc1 (stereo not drawn)	5.6%	22.2%	-14.1%	-0.3%	44.7µM*	-24.4%
CN(C)c1ccc(/C=C/c2ncnc3ccccc23)cc1	.	-11.2%	.	-10.5%	.	.
CCCN(CCC)C(=O)Cn1nnc2sc(-c3ccccc3)cc2c1=O	.	-3.4%	.	-0.3%	.	-1.4%
Clc1ccc(-c2nc3sccn3c2/C=N/OCc2ccc(Cl)c(Cl)c2)cc1	.	.	.	.	-12.1%	-8.3%
Cc1nnc(NC(=O)C2CC(=O)N(c3ccc4c(c3)OCCO4)C2)s1 (stereo not drawn)	-17.4%	3.6%	-11.3%	-5.5%	.	-1.0%
CCc1ccc(OC2=NS(=O)(=O)c3ccccc32)cc1	-7.7%	-0.5%	11.9µM*	-3.0%	-27.4%	-4.4%
O=C(NCCCN1CCCCCC1)[C@@H](c1ccccc1)C1CCCCC1	.	.	.	.	4.8%	-9.4%
COc1ccc(/C(C)=N/NC(=O)c2ccccc2OCc2ccccc2)c(OC)c1	-13.2%	6.7%	18.9µM*	6.2%[57.1 µM]	-14.8%	?
CCOC(=O)C1C(=O)N(C(=O)c2ccc(OC)cc2)CC1c1ccccc1 (stereo not drawn)	-9.8%	4.6%	-6.3%	-2.2%	16.0%	-13.0%
COc1cc(C2C(C#N)=C(C)NC3=C2C(=O)CC(C)(C)C3)cc(OC)c1O (stereo not drawn)	14.5%	-8.9%	-11.9%	-6.0%	-16.8%	6.0%
O=C1N=c2ccc([N+](=O)[O-])cc2=C1c1sc(=O)[nH]c1O	0.0%	9.4%	3.36µM*	-5.6%	-25.8%	?
C/C=C/c1ccc(OCCCNC(C)CC)c(OC)c1 (stereo not drawn)	-3.9%	-5.9%	?	-3.8%	56.2µM*	-13.0%
CCN(CC)c1nc(N)c2c(N)n(-c3ccccc3C)c(=S)c(C#N)c2c1C#N	?	?	26.7µM*	-20.8%	?	?
CCCCCCC[n+]1ccc(/C=C/c2c(C)[nH]c3ccccc23)c2ccccc21	.	-8.5%	.	3.1%	.	.
COc1ccc(C(=S)N2CCOCC2)cc1OC(=O)c1cccc([N+](=O)[O-])c1	3.7%	7.5%	-11.1%	-3.4%	19.6%	-6.4%
NC(CCC(=O)N[C@@H](CS)C(=O)NCC(=O)O)C(=O)O (stereo partly drawn)	.	.	.	.	-1.1%	3.8%
Clc1ccc(N2O[C@H]3C=C[C@@H]2C3)nc1	.	.	29.9µM*	.	.	.
CCc1nnc(N/N=C/c2cc(Br)c(O)cc2O)n1N	20.0%	-19.7%	-25.7%	-14.0%	50.1µM*	4.6%
C(=C\c1ccnc2ccccc12)/c1ccccc1	.	-4.5%	.	5.4%[0.0914 µM]	.	.
Cc1nnc(SCC(=O)NC2(C#N)CCCCC2)n1N	4.8%	.	-12.8%	.	.	.
Cc1ccc(-n2nnnc2SCC(=O)NCC2(N3CCOCC3)CCCCC2)c(C)c1	0.8%	13.1%	2.6%	-2.1%	.	5.0%
CC(=O)c1ccc(OC(=O)COc2ccccc2Cl)cc1	9.9%	17.8µM*	0.0%	1.9%	-3.6%	?
C=CCSc1nc2sc(C)c(C)c2c(=O)n1CC=C	7.6%	?	-3.8%	-9.3%	50.1µM*	0.7%
Cc1ccccc1NC(=O)c1cnc2sc(N3CCCC3)nn2c1=O	10.3%	7.7%[57.1 µM]	.	1.8%[57.1 µM]	.	1.2%
SMILES	IDH1 R132H inh	TrxR1 inh	PLK1 PBD inh	TrxR1 substrate	Sfp PPTase inh	VDR inh
COc1ccc(CCNC(=O)CN(c2ccc(C)cc2)S(=O)(=O)c2ccc(OC)cc2)cc1	-2.7%	28.7%	.	9.6%	.	-5.9%
CC(=O)c1cccc(-c2ccnc3c2CC(C(=O)Nc2ccccc2)O3)c1 (stereo not drawn)	.	.	-4.9%	.	.	.
CSc1nc(-c2ccco2)nn1C(=O)c1ccc(C)cc1	-0.8%	20µM*	?	7.5%	?	-22.0%
CCC(C)NC(=O)c1ccccc1NC(=O)C1COc2ccccc2O1 (stereo not drawn)	5.0%	7.7%	-1.0%	2.4%	9.3%	-1.3%
CCOC(=O)CC(=O)c1sc2c(c1N)c(=O)[nH]c(=O)n2-c1ccc(OC)cc1	0.5%	11.0%	-4.5%	-2.0%	7.5%	?
C[N+]1(CCC(=O)c2ccccc2)CCCCC1	3.7%	?	11.9µM*	1.1%[11.4 µM]	13.5%	-18.8%
Cc1nc(N=Nc2ccc(S(=O)(=O)O)cc2S(=O)(=O)O)c(COP(=O)(O)O)c(C=O)c1O	.	18.8%[57.1 µM]	.	13.2%[57.1 µM]	?	?
CCOC(=O)c1c(NC(=O)Cc2cccs2)sc2c1CCCC2	8.1%	-0.6%	-16.8%	5.9%	31.6µM*	-11.5%
O=C1NN(c2cccc(Br)c2)C(=O)/C1=C/c1cccs1	7.1%	-27.2%	18.9µM*	2.8%	-4.0%	?
O=C(Nc1ccc(N2CCCC2)cc1)c1cccc(-c2cc3ccccc3oc2=O)c1	0.7%	-20.6%	2.67µM*	-11.3%	15.8µM*	?
Cc1ccc(Sc2c([N+](=O)[O-])c(=O)n(C)c3ccccc23)cc1	-0.8%	2µM*	?	1.2%	9.9%	-15.6%
CNC(=S)N/N=C/c1ccc(-c2cccc(C(=O)O)c2)o1	-5.8%	-26.6%	-5.3%	-6.4%	?	0.9%
CCN(CC)c1ccc(NC2=C(Cl)C(=O)c3ccccc3C2=O)cc1	-1.1%	2.51µM*	-9.0%	-11.0%	?	-26.2%
COc1ccc2c(c1)C(=O)[C@@H](OC(=O)NS(=O)(=O)c1ccc(F)cc1)[C@H](c1ccc(OC)c(Br)c1)O2	.	.	.	.	-4.7%	-3.1%
COc1ccc(CNC(=O)CC(C)S(=O)(=O)c2ccc3c(c2)NC(=O)CO3)cc1 (stereo not drawn)	-8.5%	25.6%[57.1 µM]	23.8µM*	4.1%[57.1 µM]	18.6%	-1.0%
CCCCCc1cc(=O)oc2c(C(CCN(CC)CC)c3ccc(OC)cc3)c(OC)cc(OC)c12 (stereo not drawn)	0.0%	14.3%	-5.5%	13.0%	56.2µM*	-8.5%
